Screens as filed in PubChem.
A selection: hits, their analogues and other compounds. The true share with any hit is near 3.5%.
mHTT CaM bind – mutant huntingtin-calmodulin interaction inhibitors – biochemical, AlphaScreen, primary screen. inhibition, % at 15 µM. P42858. AID 1671202, 2021. AlphaScreen His-mHTT/GST-CaM binding, luminescence. hit rate 3.6% among 190,000;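 further: 0% = both proteins with DMSO and 100% = one protein alone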
Pf apPOL inh – Pf-apPOL inhibitors, biochemical, fluorescence | hit rate 0.25% among 210,000 | inhibition, % at 10 µM | Plasmodium falciparum apicoplast DNA polymerase (apPOL) | AID 1794808, 2022 | Recombinant Pf-apPOL, molecular beacon fluorescence, 1.5 h
Active calls of the source: *; x = no result shown; ! = repeats disagree. No stated cut-off is given here; in the data, active means inhibition above about 50%; inactive means the rest.

SMILES | mHTT CaM bind | Pf apPOL inh
Cc1cc(C)nc(SCc2cc(=O)c(OC(=O)c3cc4ccccc4o3)co2)n1 | 92* | 2
O=C(/C=C/c1ccco1)Nc1ccc(NC(=O)c2ccco2)cc1 | 30 | -6
Cn1cccc1C(=O)N1CCC(c2nncn2-c2ccccc2)CC1 | 2 | 2
Cc1cccc(C)c1NC(=O)C(C)NC1=NCCCCC1 (configuration not stated) | 2 | 2
CCOC1=NN(c2ccc([N+](=O)[O-])cc2)C(=O)/C1=C/c1ccc(Cl)c(Cl)c1 | 32 | 8
O=C(CSCc1ccccc1)N1CCN(Cc2nc3ccccc3[nH]2)CC1 | -3 | -8
Cc1cc(C)cc(-n2cc(-c3ccc4c(c3)OCO4)[nH]c2=O)c1 | 39 | 11
Cc1ccc(-c2csc(=Nc3cccc(Cl)c3)n2CCO)cc1 | 93* | -4
CCC(=O)Oc1ccc2c(c1)OC(=Cc1ccc(OC)cc1OC)C2=O | 2 | -1
COCCn1cc2c3c(cccc31)CN(C(=O)c1ccccc1F)CC2 | 37 | -4
CCCC1c2ccc(C)n2CCN1C(=O)Nc1cccc(Cl)c1 (configuration not stated) | 28 | 6
CC(NC(=O)c1cn2ccccc2n1)c1cccnc1 (configuration not stated) | -3 | 0
COc1ccc(NC(=O)N2CCN(C)c3ccccc32)cc1 | 36 | -3
Cc1nc(-c2nnc(NC(=O)Cn3c(=O)oc4ccccc43)o2)cs1 | 98* | 4
CC1=Nc2c([nH]c3ccccc23)-c2cc(C)ccc2N1 | 70* | 2
Cc1ccc(N2CCN(S(=O)(=O)c3ccc(Cl)c(Cl)c3)CC2)nn1 | -10 | -8
COc1ccc(NC(=O)N2CCCC(C)(C(=O)NCc3cccc(OC)c3)C2)cc1 (configuration not stated) | -2 | 2
COc1cccc(NC2=CC(=O)CC(c3ccccc3)C2)c1 (configuration not stated) | -3 | -17
O=C1NC(=Nc2ccccc2)S/C1=C/c1cccc(O)c1 | 25 | -2
COc1ccc(CCn2c(SCC#N)nc3c(sc4ccccc43)c2=O)cc1OC | -3 | -1
O=C(NCc1ccc(N2CCCC2)cc1)c1cccc(N2CCNC(c3ccccc3)C2)n1 (configuration not stated) | 82* | -1
O=C(c1ccco1)N1CCCC(c2nc(-c3ccc(F)cc3)n[nH]2)C1 (configuration not stated) | 3 | -3
Oc1cccc2ccc(Oc3cccc4cccnc34)nc12 | 2 | -3
Cc1cccc(-n2c(=O)n(C3CC3)c(=O)c3c2ncn3C(C)c2ccccc2)c1 (configuration not stated) | 13 | -2
CSc1cccc2sc(N(CCN(C)C)C(=O)c3ccc(N(C)C)cc3)nc12 | 42 | -3
SMILES | mHTT CaM bind | Pf apPOL inh
COC(=O)C1CN(Cc2ccc(C)cc2)CCS(=O)(=O)N1Cc1cn(Cc2ccc(F)cc2)nn1 (configuration not stated) | 3 | -7
O=C(NC1CC2CC1CN2C(=O)Nc1ccc(C(F)(F)F)cc1)c1cccs1 (configuration not stated) | -1 | -9
Cc1ccc(NC(=O)c2cn(C)c(=O)c3ccccc23)c(Br)c1 | 10 | -9
CC(=NS(=O)(=O)c1ccc(C)cc1)N1CCOCC1 | -3 | 4
OC1(c2ccccc2)C2C3CC4C5C3C1C5C(F)(F)C42 (configuration not stated) | x | -4
Cc1ccc(C)c(S(=O)(=O)N2CCCC2c2nc(-c3cccc(Cl)c3)no2)c1 (configuration not stated) | -53 | 2
O=C(Nc1c(F)cccc1F)N1CCc2[nH]cnc2C1c1ccccn1 (configuration not stated) | 56* | -8
CN(CC(=O)NCc1ccco1)S(=O)(=O)c1ccc2[nH]c3c(c2c1)CCCC3 | 29 | -3
COc1ccc(OC)c(NC(=O)c2c(NCc3cccnc3)sc3c2CCC3)c1 | 81* | -14
CCC(=O)Nc1c(-c2cccc(F)c2)n[nH]c1C1CC1 | -1 | -4
O=C(Nc1cccc(F)c1)c1cc(S(=O)(=O)N2CCN(c3ccccn3)CC2)ccc1F | 36 | -6
Cc1ccc(N2C=C(C(=O)N3CCCCC3)S(=O)(=O)c3ccccc32)cc1C | 58* | 0
O=C(Nc1nc2c(s1)CCCC2)C(c1ccccc1)n1cccc1 (configuration not stated) | 95* | 19
COc1ccc(C2=NOC(C(=O)Nc3cccc(O)c3)C2)cc1OC (configuration not stated) | 5 | -1
Cc1ccc(Cn2cc(CCC(=O)NCc3ccco3)c3ccccc32)cc1 | 15 | -14
CCCC(=O)NC(c1ccc(Cl)cc1Cl)c1ccc2cccnc2c1O (configuration not stated) | 100* | -4
c1ccc2[nH]c(CCn3c4c(c5ccccc53)CCCC4)nc2c1 | 66* | x
O=C(Cn1cnc2c(oc3ccccc32)c1=O)Nc1cc(F)ccc1F | -1 | -3
Nc1sc2c(c1-c1nn[nH]n1)CCCC2 | 90* | x
CC(=O)Nc1nnc(SCc2cc(=O)c(OC(=O)c3ccco3)co2)s1 | 0 | 20
N#Cc1c(N)sc2c1CCCC2 | 4 | -2
O=C(Cc1c(F)cccc1Cl)Nc1nnc(-c2ccsc2)o1 | 57* | 8
N#C/C(=C\c1ccc(-c2cc([N+](=O)[O-])ccc2O)o1)c1nc2ccccc2[nH]1 | 30 | 4
Cc1ccc(-c2nc3cc(N)ccc3o2)cc1C | 24 | -17
COc1ccc(N2CCN(C(=O)c3ccccc3C)C(C)C2=O)cc1 (configuration not stated) | -2 | -2
SMILES | mHTT CaM bind | Pf apPOL inh
Cc1ccc(NC(=O)c2ccc(-n3nc(N4CCCC4)ccc3=O)cc2)cc1Cl | -4 | 6
Nc1c(C(=O)NCc2cccs2)nnn1-c1ccccc1 | -5 | -8
Cc1cccc(NC(=O)N2CC3CCCN3c3ccccc32)c1C (configuration not stated) | 30 | -3
O=C(NCc1ccccc1Cl)C1CC(=O)N(CCc2ccccc2)C1 (configuration not stated) | -2 | 1
Cc1cccc(CNC(=O)c2nn(C)c3c2CN(C(=O)c2ccc(Cl)cc2)CC3)c1 | 64* | -1
COC(=O)c1cccc(C(=O)Nc2ccccc2C)n1 | 3 | -4
C=C(C)C1OC1c1c(OC)ccc2ccc(=O)oc12 (configuration not stated) | x | -6
CCOc1cc(/C=C2\SC(=Nc3ccccc3)NC2=O)cc(Br)c1O | 86* | -52
O=C(c1cccnc1N1CCNC(c2ccccc2)C1)N1CCC(Cc2ccccc2)CC1 (configuration not stated) | 73* | 12
COC(=O)NC1CCN(c2ccccc2C(=O)N(C)C2CCCCC2)CC1 | 12 | -14
CC(C)(Oc1ccc(Cl)cc1)C(=O)N1CCN(c2cccc(Cl)c2)CC1 | 20 | -6
O=C1CNC(=S)N1CCc1c[nH]c2ccccc12 | x | 12
COc1ccc(CNC(=O)C2CCN(Cc3cn(C)c4ccc(OC)cc34)CC2)cc1 | 3 | -5
Cc1cccc(-n2ccnc2SCC(=O)Nc2cccc(C(F)(F)F)c2)c1C | 17 | -8
CC(=O)Nc1cccc(NC(=O)c2sc3nc(-c4ccccc4)cn3c2C)c1 | 12 | -2
O=C1C(Nc2cccc(I)c2)=C(N2CCCC2)C(=O)c2ccccc21 | 99* | 27
COc1ccc(-n2cc(C(=O)N3CCN(c4ccccc4F)CC3)c3ccccc3c2=O)cc1 | 42 | -4
O=c1cc(-c2ccc([N+](=O)[O-])cc2)nc2c(-c3ccc(Cl)cc3)c[nH]n12 | 54* | 4
Cc1cccc(-c2nc(C3CCN(S(=O)(=O)c4ccc(F)c(C)c4)CC3)no2)c1 | -4 | -6
COc1cccc(CNC(=O)c2c[nH]n3c(=O)c(Cc4ccccc4F)c(C)nc23)c1 | 72* | -15
Cc1cccc(NC(=O)Cn2ccc3c(=O)[nH]ccc32)c1C | 13 | 54*
CC(C)(C)c1ccc(-c2nc3s/c(=C\c4cccs4)c(=O)n3n2)cc1 | 6 | 2
